This is a sample that favours compounds with a hit; in the whole collection about 10% have one here.
HPGD inh = qHTS Assay for Inhibitors of HPGD (15-Hydroxyprostaglandin Dehydrogenase). 15-hydroxyprostaglandin dehydrogenase [NAD(+)] (Homo sapiens), P15428. purified HPGD, NADH fluorescence kinetic, PGE2 substrate. Potency, µM, most hits filed as inhibitors. hit rate 4.3% among 150,000. AID 894, 2007
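NADH formation kinetics: reaction with 30 uM PGE2 and 1 mM NAD+ (final), 20 nM enzyme, Tris-HCl pH 8 with Tween 20, after 15 min compound preincubation at room temperature. Fluorescence change, last versus first of five reads.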
Lamin A splicing = qHTS Assay for Modulators of Lamin A Splicing | HeLa LMNA splicing GFP/RFP minigene ratio, 48 h | Potency, µM (titrated, usually from 46.1 µM), usual class: inhibitors | hit rate 0.01% among 200,000 | AID 1487, 2009; active = well fitted inhibition curve with a large enough effect in the signal ratio, with a control signal flat, not every such curve was filed as active; inconclusive = small, poorly fitted or top-dose-only effect, or effect the other way, or a change in a side signal; the % refers to the signal ratio
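S3 HeLa stable clones carrying a lamin A-EGFP splicing minigene plus DsRed2 were seeded at 600 cells/well in Opti-MEM with 2% FBS, pin-dosed and incubated 48 h at 37°C. Acumen cytometry (488 nm) gave the GFP/RFP total-intensity ratio.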
ALDH1A1 inh = qHTS Assay for Inhibitors of Aldehyde Dehydrogenase 1 (ALDH1A1); Aldehyde dehydrogenase 1A1 (Homo sapiens), P00352; Purified ALDH1A1, NADH fluorescence, propionaldehyde substrate; Potency, µM (series often up to 75.3 µM), most hits filed as inhibitors; hit rate 7.3% among 220,000
ALOX12 inhib = qHTS Assay for Inhibitors of 12-hLO (12-human lipoxygenase); purified 12-hLO, xylenol orange hydroperoxide absorbance; Potency, µM (doses to about 57.1 µM), actives largely listed as inhibitors; hit rate 0.12% among 150,000; AID 1452, 2008; active = well fitted inhibition curve with a large enough effect; inconclusive = small, poorly fitted or top-dose-only effect; also: nearly all actives have a fitted effect of over 55% in size
Target sequence (P18054 whole entry, looked up): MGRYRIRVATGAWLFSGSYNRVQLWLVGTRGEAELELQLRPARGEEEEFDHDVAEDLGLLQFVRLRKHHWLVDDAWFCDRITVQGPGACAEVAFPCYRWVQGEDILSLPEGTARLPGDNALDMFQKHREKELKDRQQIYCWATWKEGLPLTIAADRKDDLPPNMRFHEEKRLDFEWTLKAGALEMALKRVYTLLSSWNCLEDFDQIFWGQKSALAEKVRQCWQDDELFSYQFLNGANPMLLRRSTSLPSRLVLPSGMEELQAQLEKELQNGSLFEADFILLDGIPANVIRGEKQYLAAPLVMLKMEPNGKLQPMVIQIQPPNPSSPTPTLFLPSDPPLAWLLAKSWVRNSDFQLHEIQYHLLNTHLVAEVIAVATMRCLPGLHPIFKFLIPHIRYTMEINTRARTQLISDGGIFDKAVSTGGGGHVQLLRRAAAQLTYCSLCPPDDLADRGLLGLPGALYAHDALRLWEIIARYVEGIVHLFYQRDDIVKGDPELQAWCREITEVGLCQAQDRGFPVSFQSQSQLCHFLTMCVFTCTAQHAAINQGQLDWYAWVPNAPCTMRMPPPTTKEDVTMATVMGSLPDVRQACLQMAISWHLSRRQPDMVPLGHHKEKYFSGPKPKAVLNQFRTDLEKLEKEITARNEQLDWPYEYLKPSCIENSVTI
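Lipoxygenase turnover measured by absorbance at 573 and 405 nm after Fe-XO development. Human 12hLO 150 nM, arachidonate 40 uM, pH 7.0 Hepes buffer with detergent; 15 min compound preincubation, 30 min reaction.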
PNC inhibitor = High Content Assay for Compounds that inhibit the Assembly of the Perinucleolar Compartment; PC3M PTB-GFP, PNC prevalence imaging, 16 h; stronger effect = lower value; activity change (PNC), negative = inhibition, % at 10 µM; hit rate 3.1% among 140,000; AID 2417, 2010;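 active = readout at or below -70, meaning at least 70% loss of cells showing the perinucleolar compartment, a nuclear body marking cancer cells; inconclusive = readout between -30 and a set limit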
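PC3M cells stably expressing PTB-GFP, 750–1000 cells/well, treated 16 h at 37 °C with compound (23 nl of library stock), in duplicate. After paraformaldehyde fixation and Hoechst stain, imaged at 20x; PNC prevalence scored by image analysis.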
Numbers stand for hits; n = inactive; u = inconclusive; x = no result shown; [ ] = another dose, or the depositor's remark. Unless noted, calls follow the shape of the dose curve; as a rule, active = well fitted inhibition curve with a large enough effect (not every such curve was filed as active); inconclusive = small, poorly fitted or top-dose-only effect, or another doubt; inactive = no such curve, though single readings can be large or run the other way.

SMILES	HPGD inh	Lamin A splicing	ALDH1A1 inh	ALOX12 inhib	PNC inhibitor
CC1CCc2sc(C(=O)NN)cc2C1 (stereo unspecified)	x	x	7.1µM	x	x
CCOC(=O)c1c(NC(=O)CS(=O)(=O)c2cn(CC)c3ccccc23)sc2c1CCCC2	n	u	13µM	n	n
CCc1ccc(-c2nn(CC(=O)Nc3ccccc3C)c3c2cnc2ccc(C)cc23)cc1	x	n	x	x	x
CC(C)OC(=O)c1cc(-c2ccc(C=O)o2)ccc1Cl	n	u	8.9µM	n	u
Cc1ccc(Cl)cc1N1CCN(CC(=O)Nc2ccc3[nH]c(=O)[nH]c3c2)CC1	n	n	22µM	n	n
OCCC1CN(Cc2cccn2-c2ncccn2)CCN1CCc1ccccc1 (stereo unspecified)	x	x	n	x	x
CNC(=O)CSc1nnc(-c2ccc(S(=O)(=O)N3CCCC3)cc2)n1-c1cccc(C)c1C	u	n	n	n	n
CCOc1ccc2ccccc2c1/C=N\NC(=O)OC	n	n	u	n	n
CSc1nsc(/C=C/Nc2cccc(Cl)c2)c1C#N	n	u	11µM	u	n
CC1CCN(c2oc(-c3ccc(COc4ccc(Cl)cc4)o3)nc2C#N)CC1	x	n	x	x	x
Clc1ccccc1OCc1nn2c(-c3ccncc3)nnc2s1	4µM	n	u	n	n
COCCNc1nc(C(C)(C)C)nc2c1nnn2Cc1ccccc1Cl	n	n	n	n	-102
O=C(Nc1nc(-c2ccccn2)cs1)C1COc2ccccc2O1 (stereo unspecified)	n	u	n	n	n
CCOC(=O)C1C(=O)C=C(c2ccc(Br)cc2)CC1c1ccco1 (stereo unspecified)	n	u	16µM	n	n
COC(=O)N1CCC2(CCN(C(=O)Nc3cccc(C#N)c3)CC2)CC1	n	x	n	n	x
Cc1ccc(C)c(NS(=O)(=O)c2cc(C(=O)O)ccc2Cl)c1	n	x	n	n	x
Cc1ccc(NC(=O)C2C(c3ccccc3)C2(Cl)Cl)c(C)c1 (stereo unspecified)	28µM	u	n	n	n
C#CCOCCOCCOCCNc1nc(N2CCN(C(=O)[C@H](Cc3ccc(O)cc3)n3cc([C@@H](N)CC(C)C)nn3)CC2)nc(N2CCN(C(=O)[C@H](Cc3ccc(O)cc3)n3cc([C@@H](N)CC(C)C)nn3)CC2)n1	x	x	16µM	x	x
COc1ccccc1CNc1ncnc2c1nnn2C	x	n	x	x	x
Cc1ccc(-c2nsc(SCC(=O)NCc3ccc4c(c3)OCO4)n2)cc1	n	n	n	n	u
Cn1c(SCc2nnc(-c3ccccc3)o2)nc2ccccc21	x	n	12.6µM	x	x
COc1ccccc1N1CCN(C(=O)c2ccc3c(=O)n(Cc4ccco4)c(=S)[nH]c3c2)CC1	n	n	u	n	u
O=C(O)CSc1nc2ccccc2[nH]1	n	u	n[13.5 µM]	n[11.4 µM]	n
O=[N+]([O-])c1ccc(N2CCC(=NOCc3ccc(Cl)cc3)CC2)cc1	n	n	13µM	n	n
CC(CCC(=O)O)C1CCC2C3C(O)C[C@@H]4CC(O)CC[C@@]4(C)C3CC(O)[C@]12C (stereo partly specified)	n	u	n	n	x
SMILES	HPGD inh	Lamin A splicing	ALDH1A1 inh	ALOX12 inhib	PNC inhibitor
Cc1ccc(Cn2nnc3c(=O)n(CC(=O)N4CCCc5ccccc54)cnc32)cc1	n	n	n	n	u
COC(=O)[C@@]1(Cc2ccc(F)cc2)[C@H]2c3cc(C(=O)N4CCCC4)n(CCc4ccccn4)c3C[C@H]2CN1C(=O)c1ccccc1	n	n	n	n	-96.9
CCOC(=O)C1=C(CN2CCN(c3ccc(Cl)cc3)CC2)NC(=O)NC1c1ccc(OC)cc1 (stereo unspecified)	x	n	x	x	x
COc1ccc(/C=C/C2=CC(C)(C)NC(=S)N2)cc1	x	x	5.6µM	x	x
O=C(CCCl)N(Cc1nc2ccccc2c(=O)[nH]1)Cc1cccs1	x	u	n	x	x
COc1ccc(Cl)cc1NC(=O)Cn1cccc1	n	u	13µM	n	n
C[C@@H]1C[C@H](OC(=O)c2ccccc2O)CC(C)(C)C1	n	n	n	n	x
CCCC1C(C#N)=C(N)Oc2n[nH]c(C(C)(C)C)c21 (stereo unspecified)	n	n	u	n	-114
C=CCc1cc(C)ccc1OCCOCCn1ccnc1	n	u	25.1µM	n	n
COc1ccc(NC(=S)Nc2cccc(S(=O)(=O)N3CCCCC3)c2)cc1	n	u	u	n	n
CCN(c1nc(N)c(C(=O)N=C(N)N)nc1Cl)C(C)C	n	u	n	n	x
CCOC(=O)c1c(NC(=O)C[n+]2ccc(Cc3ccccc3)cc2)sc(C)c1C	x	n[9.22 µM]	0.708µM	x	x
COc1ccc(S(=O)(=O)N(C(C)=O)c2ccc(OC(C)=O)c3ccccc23)cc1[N+](=O)[O-]	x	u	7.08µM	n	u
CSCSC1=C(C#N)C(c2ccccc2Cl)C(C(C)=O)=C(C)N1 (stereo unspecified)	u	n	25µM	n	u
CO[C@@H](CCO)C[C@H]1O[C@H](C(=O)OC(C)C)CC[C@@H]1C	n	x	n	x	x
Cc1sc(NC(=O)Nc2ccccc2)c(C(N)=O)c1C	x	x	12.6µM	x	x
COC(=O)c1ccccc1NC(=O)c1ccc2nc(Cc3ccccc3)oc2c1	x	n	x	x	x
COc1ccccc1NS(=O)(=O)c1cc(NC(=O)Nc2ccc(Cl)cc2Cl)ccc1N1CCCCC1	u	u	u	n	n
CCCN1C(=O)/C(=N\OCC(=O)NC23CC4CC(CC(C4)C2)C3)c2ccccc21	16µM	n	0.28µM	n	n
CN1C(=O)C(O)(CC(=O)c2ccccc2O)c2cc(Br)ccc21 (stereo unspecified)	n	u	n	n	n
COc1cccc(C(=O)/C=C/Nc2cc(C)ccc2O)c1	u	n	25µM	n	n
CO/N=C(\C(=O)N[C@@H]1C(=O)N2C(C(=O)O)=C(CSc3nc(=O)c(O)nn3C)CSC12)c1csc(N)n1 (stereo partly specified)	n	u	u	x	x
Cc1cc2ccccc2n1CCNC(=O)Cc1cccc2ccccc12	n	n	u	n	-108
COc1ccccc1C1C2CCCCC2(O)CCN1CC(=O)Nc1ccccc1 (stereo unspecified)	n	n	u	n	-104
CC1CC(OC(=O)C(O)c2ccccc2)CC(C)(C)C1 (stereo unspecified)	n	u	n	n[0.00818 µM]	x
SMILES	HPGD inh	Lamin A splicing	ALDH1A1 inh	ALOX12 inhib	PNC inhibitor
CC1CC2(CC(C)(C(=O)CSc3n[nH]c(-c4ccccc4Cl)n3)OC2=O)C(=O)O1 (stereo unspecified)	u	n	17.8µM	n	n
CCn1c(C)nc2cc(C(=O)N=Nc3c(O)[nH]c4ccccc34)ccc21	n	n	n	n	-93
Nc1c(C(=O)c2ccccc2)sc2snc(SCC(=O)c3ccccc3)c12	n	n	10µM	u	n
O=[N+]([O-])c1ccc(Sc2ccccc2)nc1	n	n	n	n	n
O=C(CSCc1c(F)cccc1Cl)NCc1ccco1	14µM	n	u	n	u
O=C(Nc1nnc(COc2ccc(Cl)cc2)s1)c1cccs1	25.1µM	n	10µM	n	n
O=C1c2cccc(OCC(=O)N3CCCc4ccccc43)c2CCN1Cc1ccccc1	n	u	n	n	n
CCOC(=O)c1[nH]c2c(c1-c1ccc(OC)cc1)C(=O)CC(c1ccc(OC)c(OC)c1)C2 (stereo unspecified)	n	u	28µM	n	n

Screening data from PubChem.
